Experimental data reported in PubChem BioAssay AID720524 (National Center for Advancing Translational Sciences (NCATS), 2013).
Screen size: about 1,400 compounds; about 1,000 (71%) were called active. Roughly 12% stayed inconclusive and do not appear here. Calls follow the shape of the dose curve; as a rule, active = well fitted inhibition curve with a large enough effect; inconclusive = small, poorly fitted or top-dose-only effect; inactive = no such curve, though single readings can be large or run the other way. The set was probably picked from earlier hits. These entries were drawn from the full list.

Experiment: Nrf2 qHTS screen for inhibitors: Nrf2 A549 ARE-Fluc Confirmation Assay for Hit Validation; also: nearly all actives have a fitted effect of over 65% in size
Conditions: A549 ARE-firefly luciferase reporter, luminescence
Source text: Nrf2 is a transcription factor that maintains cellular redox homoestasis and protects cells from xenobiotics. Nrf2 binds to the antioxidant response element (ARE) to induce gene expression of a broad spectrum of genes that encode for antioxidants. […] Finding a small molecule that act as an inhibitor of Nrf2 function would represent a novel therapeutic target that could lead to improvement in survival of patients undergoing chemo- and/or radio- therapy.
In collaboration with the Biswal laboratory, a cell based, luminescence assay (BugLite) was developed to detect the Nrf2 activity using the A549 ARE_Fluc cells (AID 493153). This assay was coupled with a fluorescence based (CellTiter Fluor) cytotoxicity assay to identify and exclude toxic compounds. This coupled assay was used to evaluate selected compounds for hit validation. The data herein is the result of the BugLite assay where decrease in luminescence signal = inhibition of Nrf2 activation. Inhibition is the desired outcome for this assay.
NIH Chemical Genomics Center [NCGC]
NIH Molecular Libraries Probe Centers Network [MLPCN]
Assay Submitter (PI): Shyam Biswal, Johns Hopkins University
[1] Shibata T., et al., Genetic alteration of Keap1 confers constitutive Nrf2 activation and resistance to chemotherapy in gallbladder cancer. Gastroenterology, 2008.
[2] Sjoblom T., et al., The consensus coding sequences of human breast and colorectal cancers. Science, 2006.
Five uL of cell suspension was dispensed into 1536-well white TC-treated plate using the Kalypsys dispenser to achieve a density of 5000 cells/well in all columns except column 1. The plates were incubated at 37deg C at 5% CO2 for 2 hours before 23 nL of compounds were added with the Kalypsys pin tool equipped with a 1,536-pin array. The control compounds Budesonide and Staurosporine were added at a concentration of 2mM. Budesonide was also added as a 1:10 titration, starting at 200uM, to achieve the dose-response control signal. The plates were incubated for 18-24 hour at 37deg C, 5% CO2 followed by a 5ul addition of 5% FBS OPTI-MEM growing media in column 1 as negative control. One microliter of 5x CellTiter Fluor (Promega) was added to each well and the assay plates were incubated at 37deg C, 5% CO2 for 30 minutes. The fluorescence signal was read using the PerkinElmer ViewLux plate reader (Ex = 405 nm /Em = 525 nm) for a 3 second exposure. After the signal was taken, 3 uL of 3x BugLite was dispensed into all wells. The plates were then incubated at room temperature for 15 minutes. A second ViewLux read (40 sec exposure) was performed to detect the luminescence signal. Cytotoxicity was assessed through the first fluorescent read while biochemical activity against Nrf2 was measured in the luminescent read. The data was normalized to the positive and negative controls.
Potency is read from the fitted curve at half-maximal effect.

Row | SMILES | Potency
1 | COC1C(O)C(C)OC(OC2CCC3(C=O)C(CCC4C3CCC3(C)C(C5=CC(=O)OC5)CCC43O)C2)C1O (stereo not given) | 11.6 nM (active)
2 | C[C@]12CC[C@H](O)C[C@H]1CC[C@@H]1C2CC[C@]2(C)[C@@H](C3=CC(=O)OC3)[C@@H](O)C[C@]12O (stereo not given in full) | 1640 nM (active)
3 | CC[C@H]1CN2CCc3cc(OC)c(OC)cc3[C@@H]2C[C@@H]1C[C@H]1NCCc2cc(OC)c(OC)cc21 | 146 nM (active)
4 | c1ccc2c(c1)[I+]c1ccccc1-2 | 206 nM (active)
5 | CCC(C)(O)C(=O)OC1C(=O)OC2CC3C(C)=CC(=O)C(O)C3(C)C3C4(O)OCC23C1C(C)C4O (stereo not given) | 580 nM (active)
